The source of these data is PubChem BioAssay AID623868 (Vanderbilt High Throughput Screening Facility, 2012).

In all, about 2,100 compounds went through this assay and about 760 (36%) were called active. These entries were drawn from the full list. A number with no mark means an inactive call.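 Rule for the calls: active = thallium-flux fluorescence traces judged by eye to show enhanced or reduced glutamate response, manual score 1 or -1, so both directions (some results past the limit were not filed as active); inactive = the rest, including fluorescent or raised-baseline compounds.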

The test can be described thus: non-GIRK thallium flux modulation in mGlu8 cells, confirmation, counter-screen for GIRK activator project, cell-based, HEK-293 rmGlu8, no GIRK (AID 623868).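 Note: extra codes mark interference with 3 for fluorescent and 4 for baseline rise.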 The conditions noted are these: thallium flux fluorescence, at 10 µM, actives lie on both sides, codes: 1 enhancer, -1 blocker, 0 none, thallium stimulus containing EC20 glutamate.
Turning to `CCOc1ccc2nc(/N=C/c3c(C)[nH]n(-c4ccccc4)c3=O)sc2c1`, the manual score is 1 (active).
As for `Cc1ccccc1C(=O)NNC(=S)NC(=O)c1ccc(Cl)cc1Cl`, the manual score was 1 (active).
With `CC(Sc1nnnn1C)C(=O)Nc1ccc(Oc2ccccc2)cc1` (stereo not given), the manual score was 0.5.
The value for `Cc1cccc(-c2nc(CN3CCCC(C(=O)NC4CCCCC4)C3)c(C)o2)c1` (stereo not given) was 0; that for `Cc1ccc(OCC(O)Cn2c(=N)n(CCN3CCCCC3)c3ccccc32)cc1` (stereo not given) was 0; that for `CC1=NN(C(N)=S)C(=O)C1N=Nc1ccc(C)cc1C` (stereo not given) was 1 (active).
The value for `COC(=O)c1ccc(NC(=S)NC(=O)c2c(Cl)cnn2C)cc1` was 1 (active).
With `COc1ccc(-c2ccnc3nc(Sc4ncc(C(F)(F)F)cc4Cl)nn23)cc1` the figure was 0; with `COC(=O)c1sc(N2C(=O)C(O)=C(C(=O)c3ccc(C)o3)C2c2ccc(F)cc2)nc1C` (stereo not given), -1 (active); with `Cc1cccc(NC(=S)NC(=O)c2ccco2)n1`, 1 (active).
As to `O=C(CSc1nc2ccccc2n1CCc1ccccc1)N1CCOCC1`, the manual score was 0.
With `N=C1/C(=C/c2cccs2)C(=O)N=C2SN=C(SCc3ccccc3)N12` the figure was 1 (active); with `N#Cc1c(N2CCN(C(=O)c3ccccc3)CC2)nc(-c2ccccc2)c2c1CCCC2`, 0; with `Cc1ccc(C)n1-c1ccc(-c2nnco2)cc1`, 0.
With `CCCC(=O)NC(c1cccs1)c1cc([N+](=O)[O-])c2cccnc2c1O` (stereo not given) the figure was 0; with `CCOC(=O)Cc1csc(NC(=S)NC(=O)c2ccccc2C)n1`, 1 (active).
With `CCCCCCN1C2=NCCN2c2ccccc21` the figure was 0; with `Cc1c(C#N)c2ccccc2n1CC(=O)O`, 0; with `CC(C)OC(=O)c1c(NS(=O)(=O)c2ccccc2)sc2c1CCCC2`, 1 (active).
On to `CC(C)NC(=O)c1nc2ccccc2s1`, for which the manual score is 0.
The value for `Cc1cc2c(cc1C)NC(c1c(C)n(C)n(-c3ccccc3)c1=O)C1=C(CC(C)(C)CC1=O)N2` (stereo not given) was 3; that for `CCOC(=O)C1CCN(C(=O)NC23CC4CC(CC(C4)C2)C3)CC1` was 0.
With `O=C(NNC(=O)c1sccc1-n1cccc1)c1cccc(Cl)c1` the figure was 1 (active); with `CC12CC3(C)CC(C)(C1)CC(C(=O)NC(=S)N1CCOCC1)(C2)C3`, 1 (active); with `CC(C)n1c(O)c(N=Nc2ccccn2)c2ccccc21`, 0.
With `CCOC(=O)Cn1c(=N)n(CCOc2cccc(C)c2)c2ccccc21` the figure was 0; with `CC12CC3CC(C)(C1)CC(C(=O)NC(=S)N1CCCCC1)(C3)C2`, 1 (active); with `CC12CC3CC(C)(C1)CC(C(=O)NC(=S)N1CCOCC1)(C3)C2`, 1 (active).
For `CCN(c1ccccc1)S(=O)(=O)c1ccc(NC(=S)NC(=O)c2ccc(Br)o2)cc1`, the manual score was 1 (active).
The value for `CC1=C(C(=O)OCC2CCCO2)C(c2ccc(C)o2)C2=C(CC(c3ccc(F)cc3)CC2=O)N1` (stereo not given) was -1 (active).
With `COc1ccc(-c2nnc(Nc3nc4c(OC)cccc4s3)o2)cc1` the figure was 1 (active); with `COc1ccc(C(=O)Nc2ccccc2)cc1S(=O)(=O)Nc1cc(C)on1`, 0; with `CCc1c(C)sc(NC(=O)CCc2ccc(OC)cc2)c1C(N)=O`, 0.
Regarding `O=C(Nc1nnc(-c2ccccc2F)s1)C1CCCO1` (stereo not given), the manual score is 0.
Consider `COc1ccc(N2CCCn3c2nc2c3c(=O)n(Cc3ccccc3F)c(=O)n2C)c(OC)c1`, for which the manual score was -1 (active).
With `c1cn(C23CC4CC(CC(C4)C2)C3)cn1` the figure was 0.5; with `CCOC(=O)c1c(NC(=O)C2C3C=CC(C3)C2C(=O)O)sc2c1CCC(CC)C2` (stereo not given), 0; with `CCOC(=O)/C(=C/C=C1\Sc2ccccc2N1CC)C(C)=O`, 3.
Turning to `CC1CN(S(=O)(=O)c2ccc(C(=O)Nc3nnc(-c4ccc5c(c4)CCCC5)o3)cc2)CC(C)O1` (stereo not given), the manual score is 1 (active).
Consider `CCCCc1ccc(NC(=S)Nc2cccnc2)cc1`, for which the manual score is 0.
With `O=C(CNC(=S)NC(=O)c1cccs1)c1ccccc1` the figure was 1 (active).
With `C=CCN1CCN(C(c2ccc(Cl)cc2)c2nnnn2CCc2ccc(OC)c(OC)c2)CC1` (stereo not given) the figure was 0.5; with `O=c1c(O)c(-c2cccs2)oc2ccc(Cl)cc12`, 3.
With `CC1(C)Cc2c(ccc3ccccc23)-c2nnc(-c3cccnc3)n21`, the manual score was 0.
For the compound `Nc1c(C(O)(C(F)(F)F)C(F)(F)F)ccc2ccccc12`, the manual score is 0.
Take `Cc1ccc(-c2cc(-c3cccs3)[nH]n2)c(O)c1`: the manual score is 0.
For `Cc1ccccc1OCC(=O)Nc1ccccc1N1CCOCC1`, the manual score is -0.5.
The value for `Cc1cccn2c(=O)c(/C=N/O)c(N3CCCC3)nc12` was 0.
Regarding `CCc1nc(N2CCOCC2)c(C#N)c2c1CCCC2`, the manual score is 0.
With `CC(C)CCNC(=O)C(C)N(Cc1ccc(F)cc1)C(=O)c1ccc(CN2CCCCC2)o1` (stereo not given), the manual score was 0.
With `CN(CCNC(=O)c1cc2c(=O)n(C)c3ccccc3c2n1C)Cc1ccccc1`, the manual score was 0.
With `COc1ccc(C)cc1NC(=O)Nc1ccccc1` the figure was 0.
With `CCCCNC(=S)N/N=C1\C(=O)c2cccc3cccc1c23` the figure was 1 (active); with `CSC1=N/C(=C\c2ccc(Br)o2)C(=O)S1`, 0.
For the compound `Cc1ccccc1NC1=C(Cl)C(=O)OC1OC(=O)c1ccco1` (stereo not given), the manual score was -1 (active).
Turning to `COc1ccc(NC(=O)COC(=O)CC23CC4CC(CC(C4)C2)C3)c([N+](=O)[O-])c1`, the manual score was 0.
As for `O=C(Nc1nnc(-c2ccc(Cl)cc2)o1)c1cccc(N2C(=O)CCC2=O)c1`, the manual score was 1 (active).
With `Cc1ccc(NC(=S)N/N=C/c2c(Cl)cccc2Cl)c(C)c1` the figure was 1 (active); with `Nc1nc2n(n1)C(c1cccs1)CC(c1ccc(F)cc1)N2` (stereo not given), 0.
With `Cc1ccc(S(=O)(=O)n2cnc3cc([N+](=O)[O-])ccc32)cc1C` the figure was 0; with `CN(Cc1ccccc1)C(=S)NC(=O)C1CCCCC1`, 1 (active).
With `O=C1CC(N2CCN(c3nc4ccccc4s3)CC2)C(=O)N1c1ccc(F)cc1` (stereo not given) the figure was 0; with `C=CCNC(=S)NNC(=O)COc1ccc(Cl)cc1Cl`, 0.5.
As to `COc1ccc(OC)c(C2C(C(=O)c3cccs3)=C(O)C(=O)N2c2cc(C)on2)c1` (stereo not given), the manual score was -1 (active).
`COc1ccc(-c2nc(C#N)c(NCCCN(C)C)o2)cc1OC`: the manual score is 0.
With `CCCOC(=S)NC(=O)c1sc2ccccc2c1Cl` the figure was 1 (active); with `CN=C(C)C1=C(O)C(C(=O)OC)C(C)(C)CC1=O` (stereo not given), 0.
The value for `Cc1cccc(NC(=S)N/C(=N/S(=O)(=O)c2ccccc2)c2ccccc2)c1` was 1 (active).
The value for `CCOc1ccccc1C(=O)N1c2ccccc2Sc2ccccc21` was 0; that for `CCc1cc(-c2n[nH]c(C)c2-c2nc3ccccc3n2C)c(O)c(CN2CCN(C)CC2)c1O` was 0.
As for `C=CCNC(=S)Nc1sc2c(c1C(=O)OCC)CC(C(C)C)OC2` (stereo not given), the manual score was 1 (active).
In the case of `C/C(=N\NC(=O)c1ccccc1)c1nc2ccccc2n1C`, the manual score is 0.
The value for `Cc1ccc([N+](=O)[O-])cc1NC(=S)NC(=O)c1ccco1` was 1 (active); that for `COc1ccc(S(=O)(=O)NCCCCCC(=O)NCCCN2CCOCC2)cc1` was 0; that for `CC(=O)Nc1nnc(C)s1` was 0.
For the compound `Oc1[nH]c2ccccc2c1N=NC(=S)NCC1CCCO1` (stereo not given), the manual score was 1 (active).
With `CCOC(=O)Cn1c(=N)n(Cc2ccccc2F)c2ccccc21` the figure was 0; with `CCOc1cc(/C=N/NC(=O)CNc2cccc(C)c2)ccc1OC(=O)c1ccccc1`, 0.
With `CCC(C)c1ccc(NC(=S)Nc2ccc(OC)c(OC)c2)cc1` (stereo not given) the figure was 0.
With `Cc1cccc2sc(NC(=O)Cn3cccc3)nc12` the figure was 1 (active); with `Cc1ccc(C)c(OCC(O)CN2C(C)CCCC2C)c1` (stereo not given), 0; with `CCc1cccc(NC(=O)CSC2=NS(=O)(=O)c3ccccc32)c1`, 0.
Take `Fc1ccc2nc(-c3ccccc3)nc(SCc3nnc(-c4ccccc4)o3)c2c1`: the manual score is 1 (active).
With `CN(c1ccc(OCC(=O)OCC(=O)Nc2ccccc2F)cc1)S(=O)(=O)c1cccs1` the figure was 0; with `CCOC(=O)CSc1cccc2cccnc12`, 1 (active); with `CCOc1ccc(C(=O)CN2CCN(S(=O)(=O)c3ccc(Br)cc3)CC2)cc1`, 0.
Take `CC1CC2=C(CC1/C=N/NC(N)=S)C(C)(C)CCC2` (stereo not given): the manual score is 0.
Regarding `O=C(NC(=S)Nc1ccc(Oc2ccc(Cl)cc2)cc1)c1ccccc1`, the manual score was 0.
The value for `CC(Nc1nc(N2CCCC2)nc2ccccc12)c1ccccc1` (stereo not given) was 0; that for `C=CCn1c(=O)c2c(C)c(C)sc2n2c(Nc3ccc(OC)cc3)nnc12` was -1 (active); that for `C=CCNC(=O)C1CC(=O)N(c2ccc(OCC(=O)Nc3ccccc3)cc2)C1` (stereo not given) was 0.
For `COC(=O)Cn1c(CN2CCc3ccccc3C2)nc2c1c(=O)n(C)c(=O)n2C`, the manual score was 0.
For the compound `CCOC(=O)C1=C(O)C(=O)N(c2ccc(S(N)(=O)=O)cc2)C1c1ccccc1` (stereo not given), the manual score is -1 (active).
With `Cc1ccccc1C(=O)Nc1ccccc1C(=O)N/N=C\c1ccco1` the figure was 1 (active); with `O=C1CCC(/C=C/c2ccccc2)=NN1Cc1ccc(Cl)c(Cl)c1`, 0; with `Cc1cccc(NC(=O)NC(C)CCc2ccccc2)c1` (stereo not given), 0.
With `Cc1nc(SC2CCOC2=O)c2c(C)c(C)sc2n1` (stereo not given) the figure was 1 (active); with `CCOc1ccc(N2C(=O)CC(SC(=NC)Nc3ccc(F)cc3)C2=O)cc1` (stereo not given), 0.
The value for `CC(C)(C)CC(C)(C)NCC(O)COc1c(F)cc(Br)cc1F` (stereo not given) was 4; that for `O=c1c(-c2ccccc2)nc(-c2ccccc2)cn1O` was 1 (active); that for `C=C(C)C1CC=C(C)/C(=N/NC(=O)COc2ccc(C)cc2)C1` (stereo not given) was 0.
As to `Cc1ccc(NC(=O)C(c2ccccc2)C2CCCC2)cc1` (stereo not given), the manual score was 0.
With `CC(C)C1Cc2c(sc3c2c(=O)n(Cc2ccccc2)c2nncn32)CO1` (stereo not given) the figure was -0.5.
With `O=C(Nc1ccccc1C(=O)O)c1ccc(NC(=O)c2ccc(Br)o2)cc1` the figure was -1 (active); with `COC(=O)CSc1nnc(SCc2ccc(OC)cc2)s1`, -0.5.
